The full ranking holds about 33,000 sequences; the median of “E-score (-0.5 to 0.5)” is about -0.016, and the highest 2% start at about 0.3. The sample holds the highest values, similar sequences and a random draw of the others, so the mix is not that of the screen.

In this assay the target is T1, Yer184c (UniProt P39961).
T1 sequence: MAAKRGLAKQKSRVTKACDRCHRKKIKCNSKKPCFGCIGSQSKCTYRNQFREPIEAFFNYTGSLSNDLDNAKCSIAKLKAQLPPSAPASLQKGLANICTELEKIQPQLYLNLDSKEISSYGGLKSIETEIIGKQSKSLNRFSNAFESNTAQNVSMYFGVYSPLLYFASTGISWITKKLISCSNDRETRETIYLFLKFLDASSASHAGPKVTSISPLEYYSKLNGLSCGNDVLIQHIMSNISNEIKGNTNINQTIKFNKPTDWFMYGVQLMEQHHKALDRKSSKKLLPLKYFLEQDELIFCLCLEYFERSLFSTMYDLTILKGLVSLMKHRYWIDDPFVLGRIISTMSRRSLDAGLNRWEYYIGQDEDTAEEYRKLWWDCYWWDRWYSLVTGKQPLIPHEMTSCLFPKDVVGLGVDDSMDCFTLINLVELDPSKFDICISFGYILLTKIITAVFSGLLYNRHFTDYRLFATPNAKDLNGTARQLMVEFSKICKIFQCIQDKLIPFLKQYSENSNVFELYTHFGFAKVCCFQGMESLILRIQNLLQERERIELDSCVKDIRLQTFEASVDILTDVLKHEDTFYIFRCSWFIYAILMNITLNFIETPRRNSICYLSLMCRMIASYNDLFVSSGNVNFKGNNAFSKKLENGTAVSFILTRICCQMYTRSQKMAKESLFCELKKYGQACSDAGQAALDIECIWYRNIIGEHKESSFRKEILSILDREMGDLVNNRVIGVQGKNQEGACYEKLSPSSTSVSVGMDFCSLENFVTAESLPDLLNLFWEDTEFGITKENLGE
Description: PBM E-score (8-mer binding enrichment) (E-score (-0.5 to 0.5)); higher = stronger / more preferred TF binding. Conditions: protein concentration: 100 nM; construct: GST-full length. How it is done:
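Universal 'all 10-mer' protein binding microarrays (Agilent AMADID 015681) probed with GST-tagged S. cerevisiae TFs (full-length or DBD) made by in vitro transcription/translation (PURExpress), about 100-200 nM. Bound TF was detected with fluorescent anti-GST. Each ungapped 8-mer (which stands for itself and its reverse complement) is scored by the PBM enrichment score (E-score), a modified Wilcoxon-Mann-Whitney statistic from -0.5 to +0.5, computed with the Universal PBM Analysis Suite. Scale: above 0.35 generally sequence-specific binding.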
As to ATATAACG, the “PBM E-score” value is 0.255.
For the sequence CGCCGGAC, the “PBM E-score” value came to 0.28.
Consider ACCATTGC, for which the “PBM E-score” value is -0.0741.
Regarding CTTCCGAA, the “PBM E-score” value came to 0.39.
Turning to GGCCGGCA, the “PBM E-score” value was determined as 0.415.
In the case of ACATTAAG it was 0.132.
The result for ATTCTTCC reads 0.083; that for GATAAACC, 0.208; that for AACTTACG, 0.0113.
For the sequence TATATCGA, the “PBM E-score” value stood at 0.161.
As to CGGGCTTC, the “PBM E-score” value was 0.169.
For ACCGCTCG, the “PBM E-score” value was -0.135.
In the case of ATTTTTTA it was 0.274; in that of GAATCCCA, -0.0522.
On to CCTAAAGG, for which the “PBM E-score” value came out at -0.122.
Take GCCGAAGA: the “PBM E-score” value turned out to be 0.315.
The result for ACCGGCCA reads 0.173; that for CAATCCGG, 0.316; that for AACCGAGC, 0.323.
The result for CACTCCGC reads -0.0284; that for ACGGCTCG, 0.21.
Consider GCGGATCC, for which the “PBM E-score” value was 0.161.
Take AGTCTTGG: the “PBM E-score” value is -0.0577.
The result for CTCGGAGA reads 0.252.
On to ACGGTAGA, for which the “PBM E-score” value was found to be -0.0773.
On to GATATATA, for which the “PBM E-score” value stood at 0.349.
For the sequence CTGGCTAC, the “PBM E-score” value came to -0.13.
For GCGATCAC, the “PBM E-score” value was found to be -0.19.
For the sequence GTCGGCGA, the “PBM E-score” value was found to be 0.134.
In the case of AAAGCGTT it was -0.0919.
For the sequence ACGCAATA, the “PBM E-score” value was found to be 0.135.
The result for AACCCGGG reads 0.325; that for AGGCTTAC, -0.0812; that for ACGGAACA, 0.303.
Regarding CCGGACAA, the “PBM E-score” value came to 0.29.
For CGACTAAG, the “PBM E-score” value was found to be -0.0168.
As for TAATATAA, the “PBM E-score” value was 0.339.
On to CGGCTCAC, for which the “PBM E-score” value was found to be 0.183.
Take CACGGCAA: the “PBM E-score” value is 0.199.
With ACTCCGGC, the “PBM E-score” value stood at 0.326.
The result for ACCCCGGG reads 0.263.
Take GTTTGCTA: the “PBM E-score” value amounted to 0.0684.
The result for GTGCCGTA reads 0.16; that for AGCCCAAG, -0.228.
Consider CTCGGCTA, for which the “PBM E-score” value was 0.352.
Regarding GATGTTCC, the “PBM E-score” value was 0.239.
As to GAACCTCC, the “PBM E-score” value stood at -0.0558.
Consider GACGGAAA, for which the “PBM E-score” value was 0.213.
As to AGGGTGAA, the “PBM E-score” value was -0.136.
As to CGGAGTGA, the “PBM E-score” value was 0.153.
As to ATACATAT, the “PBM E-score” value stood at 0.255.
For the sequence GTATAAAA, the “PBM E-score” value was 0.325.
Take ACGGCCCA: the “PBM E-score” value turned out to be -0.0167.
For GCGGCTCA, the “PBM E-score” value is 0.2.
For CATAATTA, the “PBM E-score” value came to 0.233.
As for ACGGACCA, the “PBM E-score” value stood at 0.327.
As to ACCCGGCC, the “PBM E-score” value is 0.255.
Consider CCGCCGAG, for which the “PBM E-score” value was 0.304.
In the case of AAGGCCCG it was -0.093.
With GACCGAAC, the “PBM E-score” value was determined as 0.33.
For the sequence AGGCAAGA, the “PBM E-score” value was -0.112.
Turning to AAATTGAT, the “PBM E-score” value came out at 0.159.
Regarding CACTTCTC, the “PBM E-score” value is -0.119.
On to ACCAATCA, for which the “PBM E-score” value was found to be 0.0919.
For TGTTTTAA, the “PBM E-score” value was found to be 0.327.
On to ACCCGAGT, for which the “PBM E-score” value came out at 0.0508.
As for ATGCGGAA, the “PBM E-score” value was 0.271.
With CCGGCCGC, the “PBM E-score” value stood at 0.304.
For CACCGAAG, the “PBM E-score” value was 0.192.
In the case of AATAATTA it was 0.299.
Consider AGGGCCCG, for which the “PBM E-score” value amounted to 0.0448.
The result for AACCGAAA reads 0.345; that for GCCGCGAA, -0.0654; that for CCGAATAA, 0.346.
The result for ATTTCTTG reads 0.216; that for CGGAACCC, 0.279.
On to ATGGTTTC, for which the “PBM E-score” value is 0.0728.
As for GCCGGGGA, the “PBM E-score” value stood at 0.0977.
CCCCAGGA: the “PBM E-score” value is -0.372.
On to CCTCCGCA, for which the “PBM E-score” value is -0.247.
For CGGCCGTC, the “PBM E-score” value is 0.278.
Consider ACAAGAAG, for which the “PBM E-score” value is 0.048.
In the case of CGGCTCAA, the “PBM E-score” value turned out to be 0.314.
In the case of AGCCGATA it was 0.142; in that of GTTCCAAA, 0.158.
Consider GGGCTAGA, for which the “PBM E-score” value came to -0.183.
Consider AGACCCAA, for which the “PBM E-score” value came to -0.134.

Source of the values: the supplement of paper PMC3334620.
